Laboratory results published in the supplement of paper PMC7366291.
Where a name gives a salt, the structure may show the parent alone. ± gives the standard deviation or the standard deviation of the averaged measurements.

Experiments:
Details in all cases: 25 µM; exposure: 24-48 hpf
[1] = test system: Danio rerio Tg(wt1b:EGFP) embryo, pronephros; experiment: glomerular separation, fold change vs DMSO control; higher = glomeruli further apart (abnormal)
How it was run: (§1)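 Each feature value is a fold change relative to the mean of same-day DMSO-treated embryos. Embryos of the Tg(wt1b:EGFP) zebrafish line, dechorionated, received 25 μM compound in 0.5% DMSO from 24 to 48 hpf at 28.5°C, in HEPES-buffered E3 with 0.003% PTU. Distances and angles were computed by a Fiji macro from 16 manually set reference points on maximum projections of dorsal pronephros images, and values beyond 2 SD of the feature mean were removed.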

[2] = test system: Danio rerio Tg(wt1b:EGFP) embryo, pronephros; experiment: glomerular width (mean of left and right), fold change vs DMSO control; higher = wider glomerulus
How it was run: as §1

[3] = test system: Danio rerio Tg(wt1b:EGFP) embryo, pronephros; experiment: fraction of imaged embryos annotated as normal kidney; higher = less nephrotoxic; extreme values may be limits of the assay
How it was run: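 The value given is the share of embryos in each treatment scored as having a normal kidney. To obtain it, dechorionated Tg(wt1b:EGFP) zebrafish embryos were treated from 24 to 48 hpf at 28.5°C with 25 μM compound in 0.5% DMSO, in 5 mM HEPES-buffered E3 with 0.003% PTU. Pronephroi were imaged by widefield fluorescence (470 nm, 10 z-slices), and every embryo was annotated by hand from maximum projections.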

[4] = test system: Danio rerio Tg(wt1b:EGFP) embryo, pronephros; experiment: pronephric angle neck segment to proximal convoluted tubule (mean of left and right), fold change vs DMSO control; higher = larger pronephric angle
How it was run: as §1

Row | Compound | glomerular separation [1] | glomerular width [2] | fraction of imaged embryos annotated as normal kidney [3] | pronephric angle neck segment [4]
1 | Nc1ccc(S(=O)(=O)Nc2nccs2)cc1 [Sulfathiazole] | 0.931 ± 0.36 | 0.936 ± 0.027 | 0.917 | 0.957 ± 0.019
2 | CNCC(O)c1ccc(O)c(O)c1 (stereo not drawn) [Racepinephrine hydrochloride] | 0.935 ± 0.21 | 0.946 ± 0.011 | 0.667 | 0.998 ± 0.035
3 | CN1C(=O)CC(c2ccccc2)C1=O (stereo not drawn) [Phensuximide] | 0.924 ± 0.43 | 0.9434 ± 0.0058 | 0.889 | 0.997 ± 0.013
4 | CNc1ncnc2c1ncn2[C@@H]1O[C@H](CO)[C@@H](O)[C@H]1O [N6-methyladenosine] | 0.849 ± 0.21 | 1.05 ± 0.029 | 1 | 1.01 ± 0.065
5 | Cc1cc(N)c2ccccc2[n+]1CCCCCCCCCC[n+]1c(C)cc(N)c2ccccc21 [Dequalinium dichloride] | 1 ± 0.33 | 1.02 ± 0.021 | 0.75 | 0.9864 ± 0.0034
6 | Cc1onc(-c2ccccc2Cl)c1C(=O)N[C@@H]1C(=O)N2[C@@H]1SC(C)(C)[C@@H]2C(=O)O [Cloxacillin sodium salt] | 1.06 ± 0.42 | 1.172 ± 0.0081 | 0.833 | 1 ± 0.035
7 | CC(C)(S)C(N)C(=O)O (racemic) [D,L-Penicillamine] | 1.31 ± 0.71 | 1.03 ± 0.015 | 0.583 | 0.996 ± 0.025
8 | CCN(CC)C(=O)/C(C#N)=C/c1cc(O)c(O)c([N+](=O)[O-])c1 [Entacapone] | 1.88 ± 1.4 | 0.938 ± 0.17 | 0.583 | 1.28 ± 0.14
9 | CCOC(=O)C1=C(C)NC(C)=C(C(=O)OC)C1c1cccc(Cl)c1Cl (stereo not drawn) [Felodipine] | 5.36 ± 2.5 | 0.634 ± 0.029 | 0 | 1.44 ± 0.022
10 | COc1cc([C@@H]2c3cc4c(cc3[C@@H](O[C@@H]3O[C@@H]5CO[C@@H](C)O[C@H]5[C@H](O)[C@H]3O)[C@H]3COC(=O)[C@H]23)OCO4)cc(OC)c1O [Etoposide] | 0.917 ± 0.24 | 1.052 ± 0.0085 | 0.75 | 0.982 ± 0.013
11 | Nc1ccc(S(=O)(=O)c2ccc(N)cc2)cc1 [Dapsone] | 1.08 ± 0.44 | 1.04 ± 0.077 | 0.5 | 1.14 ± 0.042
12 | CCN(CC)CCOC(=O)C(Cc1cccc2ccccc12)CC1CCCO1 (stereo not drawn) [Nafronyl oxalate] | 1.2 ± 0.63 | 0.945 ± 0.058 | 0.583 | 1.04 ± 0.054
13 | COc1cc(-c2ccc(=O)[nH]n2)ccc1OC(F)F [Zardaverine] | 1.12 ± 0.48 | 0.9712 ± 0.0072 | 0.583 | 0.994 ± 0.013
14 | CCN(CC)CCOCCOC(=O)C1(c2ccccc2)CCCC1 [Carbetapentane citrate] | 0.953 ± 0.34 | 0.949 ± 0.062 | 0.75 | 1.06 ± 0.11
15 | CCN(CCCc1ccccc1)CCCc1ccccc1 [Alverine citrate salt] | 0.843 ± 0.21 | 1.02 ± 0.044 | 0.75 | 0.942 ± 0.035
16 | Cc1ccc(S(=O)(=O)NC(=O)NN2CC3CCCC3C2)cc1 (stereo not drawn) [Gliclazide] | 0.87 ± 0.46 | 1.05 ± 0.021 | 0.917 | 0.982 ± 0.011
17 | CN1CCOC(c2ccccc2)c2ccccc2C1 (stereo not drawn) [Nefopam hydrochloride] | 0.828 ± 0.19 | 0.982 ± 0.05 | 0.909 | 1.02 ± 0.012
18 | N=C(N)NC(=O)Cc1c(Cl)cccc1Cl [Guanfacine hydrochloride] | 0.827 ± 0.15 | 1.08 ± 0.1 | 0.583 | 0.978 ± 0.025
19 | c1ccc2c(CC3=NCCN3)cccc2c1 [Naphazoline hydrochloride] | 1.17 ± 0.54 | 1 ± 0.0079 | 1 | 1.006 ± 0.0059
20 | CCc1cccc(CC)c1NC(=O)CN(CC(=O)O)CC(=O)O [Etifenin] | 1.34 ± 0.55 | 1.052 ± 0.01 | 0.667 | 1.01 ± 0.015
21 | CCC(C)(CN(C)C)OC(=O)c1ccccc1 (stereo not drawn) [Amyleine hydrochloride] | 1.1 ± 0.77 | 1.04 ± 0.028 | 0.833 | 0.9967 ± 0.0077
22 | O=C1c2c(O)cccc2Cc2cccc(O)c21 [Anthralin] | 0.949 ± 0.28 | 0.986 ± 0.02 | 0.909 | 1.06 ± 0.014
23 | CCOC(=O)OC(C)OC1=C(C(=O)Nc2ccccn2)N(C)S(=O)(=O)c2ccccc21 (stereo not drawn) [Ampiroxicam] | 0.796 ± 0.29 | 1.1 ± 0.027 | 1 | 0.963 ± 0.018
24 | CC1=Nc2ccc(Cl)cc2S(=O)(=O)N1 [Diazoxide] | 0.743 ± 0.26 | 1.03 ± 0.029 | 0.833 | 0.942 ± 0.035
25 | CC[C@H]1OC(=O)[C@H](C)[C@@H](O[C@H]2C[C@@](C)(OC)[C@@H](O)[C@H](C)O2)[C@H](C)[C@@H](O[C@@H]2O[C@H](C)C[C@H](N(C)C)[C@H]2O)[C@](C)(O)C[C@@H](C)C(=O)[C@H](C)[C@@H](O)[C@]1(C)O [Erythromycin] | 1.19 ± 0.74 | 1.042 ± 0.0044 | 0.818 | 0.9494 ± 0.0015
26 | O=C(O)c1cc(-c2ccc(F)cc2F)ccc1O [Diflunisal] | 4.51 ± 2.5 | 0.881 ± 0.022 | 0.0833 | 1.69 ± 0.17
27 | Nc1nc(O)c2ncn(CCC(CO)CO)c2n1 [Penciclovir] | 0.817 ± 0.31 | 1.01 ± 0.019 | 0.917 | 0.964 ± 0.05
